# In the supplement of paper PMC8728848:
# This is one part of a sample in which the strongest signals are shown more often than they occur.
# Key:
# Test in all cases: glycan array binding signal (z-score within array); higher = stronger binding
# Details in all cases: glycan notation: IUPAC condensed, linker removed
# [1] = biological target: Fuc(a1-2)Gal(b1-3)GalNAc(a1-3)[Fuc(a1-2)]Gal(b1-4)Glc
# Outline: (§1)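 The Consortium for Functional Glycomics database supplied 3228 glycan arrays, of which those lacking an available protein sequence were dropped. The binding signal, a within-array Z-score, was averaged across arrays of the same protein sequence and across linkers. Negative scores can be read as non-binding.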
# [2] = biological target: Fuc(a1-2)Gal(b1-3)GalNAc(b1-4)[Neu5Ac(a2-3)]Gal(b1-4)Glc
# Outline: as §1
# [3] = biological target: Fuc(a1-2)Gal(b1-3)GlcNAc(b1-3)[Neu5Ac(a2-6)Gal(b1-4)GlcNAc(b1-6)]Gal(b1-4)Glc
# Outline: as §1
# [4] = biological target: Fuc(a1-2)Gal(b1-4)GlcNAc
# Outline: as §1
# [5] = biological target: Fuc(a1-2)[Gal(a1-3)]Gal(b1-3)GlcNAc(b1-6)GalNAc
# Outline: as §1
# [6] = biological target: Fuc(a1-2)[Gal(a1-4)]Gal(b1-4)GlcNAc
# Outline: as §1
# [7] = biological target: Fuc(a1-2)[GalNAc(a1-3)]Gal(b1-3)GlcNAc(b1-6)GalNAc
# Outline: as §1
# [8] = biological target: Fuc(a1-2)[GalNAc(a1-3)]Gal(b1-4)GlcNAc
# Outline: as §1
# [9] = biological target: Fuc(a1-2)[GalNAc(a1-3)]Gal(b1-4)GlcNAc(b1-3)Gal(b1-4)GlcNAc
# Outline: as §1
# [10] = biological target: Fuc(a1-2)[GalNAc(a1-3)]Gal(b1-4)GlcNAc(b1-6)GalNAc
# Outline: as §1
# [11] = biological target: Gal(a1-3)Gal(b1-3)GlcNAc
# Outline: as §1
# [12] = biological target: Gal(a1-3)Gal(b1-3)[Fuc(a1-4)]GlcNAc(b1-2)Man(a1-3)[Gal(a1-3)Gal(b1-3)[Fuc(a1-4)]GlcNAc(b1-2)Man(a1-6)]Man(b1-4)GlcNAc(b1-4)GlcNAc
# Outline: as §1
# [13] = biological target: Gal(a1-3)Gal(b1-4)[Fuc(a1-3)]GlcNAc(b1-2)Man(a1-3)[Gal(a1-3)Gal(b1-4)[Fuc(a1-3)]GlcNAc(b1-2)Man(a1-6)]Man(b1-4)GlcNAc(b1-4)GlcNAc
# Outline: as §1
# [14] = biological target: Gal(a1-4)Gal(b1-4)GlcNAc(b1-2)Man(a1-3)[Gal(a1-4)Gal(b1-4)GlcNAc(b1-2)Man(a1-6)]Man(b1-4)GlcNAc(b1-4)GlcNAc
# Outline: as §1
# [15] = biological target: Gal(b1-3)GlcNAc(a1-6)Gal(b1-4)GlcNAc
# Outline: as §1
# [16] = biological target: Gal(b1-3)GlcNAc(b1-2)Man(a1-3)[Gal(b1-3)GlcNAc(b1-2)Man(a1-6)]Man(b1-4)GlcNAc(b1-4)[Fuc(a1-6)]GlcNAc
# Outline: as §1
# [17] = biological target: Gal(b1-3)GlcNAc(b1-3)Gal(b1-4)[Fuc(a1-3)]GlcNAc
# Outline: as §1
# [18] = biological target: Gal(b1-3)[Fuc(a1-4)]GlcNAc(b1-2)Man
# Outline: as §1
# [19] = biological target: Gal(b1-4)GlcNAc(b1-2)Man(a1-3)Man(b1-4)GlcNAc(b1-4)GlcNAc
# Outline: as §1
# [20] = biological target: Gal(b1-4)GlcNAc(b1-2)[Gal(b1-4)GlcNAc(b1-4)]Man(a1-3)[GlcNAc(b1-4)][Gal(b1-4)GlcNAc(b1-2)Man(a1-6)]Man(b1-4)GlcNAc(b1-4)GlcNAc
# Outline: as §1
# [21] = biological target: Gal(b1-4)GlcNAc(b1-3)Gal(b1-3)GalNAc
# Outline: as §1
# [22] = biological target: Gal(b1-4)GlcNAc(b1-3)Gal(b1-4)GlcNAc(b1-2)Man(a1-3)[Gal(b1-4)GlcNAc(b1-3)Gal(b1-4)GlcNAc(b1-2)Man(a1-6)]Man(b1-4)GlcNAc(b1-4)[Fuc(a1-6)]GlcNAc
# Outline: as §1
# [23] = biological target: Gal(b1-4)GlcNAc(b1-3)Gal(b1-4)GlcNAc(b1-2)[Gal(b1-4)GlcNAc(b1-3)Gal(b1-4)GlcNAc(b1-6)]Man(a1-6)[Gal(b1-4)GlcNAc(b1-3)Gal(b1-4)GlcNAc(b1-2)Man(a1-3)]Man(b1-4)GlcNAc(b1-4)GlcNAc
# Outline: as §1
# [24] = biological target: Gal(b1-4)GlcNAc(b1-3)Gal(b1-4)GlcNAc(b1-3)Gal(b1-4)GlcNAc(b1-2)[Gal(b1-4)GlcNAc(b1-3)Gal(b1-4)GlcNAc(b1-3)Gal(b1-4)GlcNAc(b1-6)]Man(a1-6)[Gal(b1-4)GlcNAc(b1-3)Gal(b1-4)GlcNAc(b1-3)Gal(b1-4)GlcNAc(b1-2)Man(a1-3)]Man(b1-4)GlcNAc(b1-4)[Fuc(a1-6)]GlcNAc
# Outline: as §1
# [25] = biological target: Gal(b1-4)GlcNAc(b1-3)Gal(b1-4)GlcNAc(b1-3)Gal(b1-4)GlcNAc(b1-3)Gal(b1-4)GlcNAc(b1-2)[Gal(b1-4)GlcNAc(b1-3)Gal(b1-4)GlcNAc(b1-3)Gal(b1-4)GlcNAc(b1-3)Gal(b1-4)GlcNAc(b1-6)]Man(a1-6)[Gal(b1-4)GlcNAc(b1-3)Gal(b1-4)GlcNAc(b1-3)Gal(b1-4)GlcNAc(b1-3)Gal(b1-4)GlcNAc(b1-2)Man(a1-3)]Man(b1-4)GlcNAc(b1-4)[Fuc(a1-6)]GlcNAc
# Outline: as §1
# [26] = biological target: Gal(b1-4)GlcNAc(b1-3)Gal(b1-4)GlcNAc(b1-3)Gal(b1-4)GlcNAc(b1-3)Gal(b1-4)GlcNAc(b1-3)Gal(b1-4)GlcNAc(b1-2)Man(a1-3)[Gal(b1-4)GlcNAc(b1-3)Gal(b1-4)GlcNAc(b1-3)Gal(b1-4)GlcNAc(b1-3)Gal(b1-4)GlcNAc(b1-3)Gal(b1-4)GlcNAc(b1-2)Man(a1-6)]Man(b1-4)GlcNAc(b1-4)GlcNAc
# Outline: as §1
# [27] = biological target: Gal(b1-4)GlcNAc(b1-3)Gal(b1-4)GlcNAc(b1-3)GalNAc
# Outline: as §1
binder,measurement,setting,value
"Arath Fbox (Arabidopsis thaliana), NP_178341.1 (protein) EFTWGRKRRVKSESSPFDSFPEDCISYIISFTNPRDACVAATVSKTFESTVKSDIIWEKFLPADYESLIPPSRVFSSKKELYFSLCNDPVLFDDDKKSVWLEKASGKRCLMLSAMNLSIIWGDNPQYWQWIPIPESRFEKVAKLRDVCWFEIRGRTNTRVLSPRTRYSAYIVFKGVDKCYGFQNVAIEAAVGVVGQEPSRRLICFSEAIRRGRRNVVKPKQREDGWMEIELGEFFNDGGIMDNDEIEMSALETKQLNRKCGLIIQGIEIRPAKILAAAAASFLEQKLISEEDLNSAVDHHHHHH",glycan array binding signal (z-score),[1],-0.513
same,glycan array binding signal (z-score),[2],-0.123
same,glycan array binding signal (z-score),[3],-0.599
same,glycan array binding signal (z-score),[4],0.005
same,glycan array binding signal (z-score),[5],0.025
same,glycan array binding signal (z-score),[6],0.262
same,glycan array binding signal (z-score),[7],-0.626
same,glycan array binding signal (z-score),[8],-0.433
same,glycan array binding signal (z-score),[9],-0.64
same,glycan array binding signal (z-score),[10],-0.711
same,glycan array binding signal (z-score),[11],12
same,glycan array binding signal (z-score),[12],3.32
same,glycan array binding signal (z-score),[13],0.161
same,glycan array binding signal (z-score),[14],0.198
same,glycan array binding signal (z-score),[15],0.001
same,glycan array binding signal (z-score),[16],3.36
same,glycan array binding signal (z-score),[17],-0.717
same,glycan array binding signal (z-score),[18],2.33
same,glycan array binding signal (z-score),[19],-0.673
same,glycan array binding signal (z-score),[20],-0.348
same,glycan array binding signal (z-score),[21],-0.431
same,glycan array binding signal (z-score),[22],3.33
same,glycan array binding signal (z-score),[23],2.73
same,glycan array binding signal (z-score),[24],2.13
same,glycan array binding signal (z-score),[25],2.36
same,glycan array binding signal (z-score),[26],2.6
same,glycan array binding signal (z-score),[27],0.46
